Values joined by “and” are separate entries in the source; they are usually repeats but may differ in a detail not shown here. Equal values may be shown once. About 79,000 compounds went through this panel and 15% of them were active in at least one assay; those are over-represented in the sample as a whole. Cut-off read from the data, not from the text of the source: active = growth inhibition above about 70%; inactive = the rest.
Key:
[1] = NCI Yeast Anticancer Drug Screen. Data for the rad50 strain (AID 155);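 note: 0% = growth of vehicle-only cultures of the same strain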; details: S. cerevisiae rad50 strain growth inhibition, active compounds read high; at 50.0 µM unless noted
Outline: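 Relative growth inhibition (compound vs vehicle) was measured in yeast with a defined repair-gene alteration.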

[2] = NCI Yeast Anticancer Drug Screen. Data for the mec2-1 strain (AID 157); details: S. cerevisiae mec2-1 strain, active compounds read high; at 50.0 µM unless noted
Outline: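 Cells of the genetically defined mec2-1 yeast strain are incubated with test compound. Inhibition of growth is calculated against vehicle-treated controls.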

[3] = NCI Yeast Anticancer Drug Screen. Data for the sgs1 mgt1 strain (AID 161);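 note: 0% = growth of cultures given vehicle only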; details: S. cerevisiae sgs1 mgt1 strain, active compounds read high; at 50.0 µM unless noted
Outline: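 Test agents were incubated with a DNA-repair-mutant yeast strain. Growth was then read and compared against vehicle-treated controls.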

[4] = NCI Yeast Anticancer Drug Screen. Data for the cln2 rad14 strain (AID 165);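 note: 0% = growth equal to vehicle treated cultures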; details: S. cerevisiae cln2 rad14 strain, active compounds read high; at 50.0 µM unless noted
Outline: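 The screen exposed genetically defined yeast (cln2 rad14) to test compounds and scored growth inhibition relative to vehicle-treated controls.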

[5] = NCI Yeast Anticancer Drug Screen. Data for the bub3 strain (AID 167); details: S. cerevisiae bub3 mutant strain, active compounds read high; at 50.0 µM unless noted
Outline: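 Screening used yeast with an engineered genetic alteration affecting cell cycle control. Compound-exposed cultures were compared with vehicle cultures, and reduced growth was taken as inhibition.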

[6] = NCI Yeast Anticancer Drug Screen. Data for the mlh1 rad18 strain (AID 175); details: S. cerevisiae mlh1 rad18 strain growth inhibition, active compounds read high; at 50.0 µM unless noted
Outline: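 Compound-treated yeast growth, normalised to vehicle controls. Strain bears defined DNA repair mutations.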

Measured: growth inhibition

COc1ccc2cc(N3CCCC3)ccc2c1
inactive: [1] 7.8% | [2] -7.35% | [3] 6.15% | [4] -14.8% | [5] -7.55% | [6] -37.8%

COc1ccc(/C=C2\C(=O)Nc3ccccc32)cc1OC
inactive: [1] -3.4% | [2] 5.45% | [3] -9% | [4] -10.4% | [5] -1.95% | [6] -4.4%

COC(=O)CSSC(C)C
inactive: [1] -29.2% | [2] -15.3% | [3] -22.1% | [4] 5.1% | [5] 6.4% | [6] -59.1%

CN(C)c1c2ccccc2c(NC=O)c2ccccc12
inactive: [1] 3.45% | [2] -14.9% | [3] 11.7% | [4] 24.6% | [5] -1.05% | [6] 9%

O=C(O)/C=C/c1cccc(F)c1
inactive: [1] -16.6% | [2] -12.2% | [3] -4.9% | [4] -15.9% | [5] -17% | [6] 10.2%

CC(C)N(C(=O)c1ccc(C(=O)N(c2ccccc2)C(C)C)cc1)c1ccccc1
inactive: [1] -40.5% | [2] -7.45% | [3] -1.25% | [4] 36% | [5] -3.45% | [6] 14.4%

CCNC(=O)Nc1cccc(C)n1
inactive: [1] 14.9% | [2] 14.1% | [3] 22.8% | [4] 27.6% | [5] 4.4% | [6] 19.4%

COC(=O)Nn1c(C)c(C(=O)OC)c(C(=O)Nc2ccccc2)c1-c1ccccc1
inactive: [1] 6.1% | [2] -3% | [3] -5.2% | [4] -1.45% | [5] 5.05% | [6] 23.5%

COc1cc2c(cc1C(C)c1ccc(Cl)cc1)OCO2 (centres undefined)
inactive: [1] 12.8% | [2] -1.55% | [3] -1.6% | [4] 21% | [5] 20.2% | [6] 4.9%

CC(C)(C)NC(=O)Nc1ccc2ccccc2c1
inactive: [1] -7.7% | [2] 3.95% | [3] -8.2% | [4] -68.5% | [5] -24.1% | [6] -11.3%

CCN(CC)CCOc1ccc(N2C(=O)c3cc(OC)c(OC)cc3C2=O)cc1
inactive: [1] -23.4% | [2] -19% | [3] -14.9% | [4] 5.25% | [5] -32.1% | [6] -34.5%

O=C(C[n+]1ccccc1CO)c1ccc(-c2ccccc2)cc1
inactive: [1] 26.2% | [2] -6.4% | [3] 17.2% | [4] -4.85% | [5] 6.5% | [6] 5.4%

CCc1ccc2nccc(NCCCN(C)C)c2c1[N+](=O)[O-]
inactive: [1] 3.55% | [2] -13.4% | [3] 6.7% | [4] 15.2% | [5] -17.7% | [6] 13.5%

CCN(CC)c1cc(C)c2cc(Cc3ccccc3)ccc2n1
inactive: [1] 35.2% | [2] 32.8% | [3] 23.9% | [4] 31.8% | [5] 65.1% | [6] 14.5%

C/C=C(\C)c1cc(=O)c2c(C)cc3c(c2o1)C(OC)(OC(C)=O)c1c(O)c(C2CC(C)(N(C)C)C(OC(C)=O)C(C)O2)cc(C2CC(N(C)C)C(OC(C)=O)C(C)O2)c1C3=O (centres undefined)
inactive: [1] -23.9% | [2] -28.3% | [3] -30.8% | [4] 0.5% | [5] -21.6% | [6] -4.8%

C[N+]1(CCC(=O)c2ccccc2)CCOCC1
inactive: [1] 42% | [2] 9.85% | [3] 28.4% | [4] 20.8% | [5] 13.5% | [6] 19.9%

CCCc1onc(-c2noc(CCC)c2CC)c1CC
inactive: [1] 15.8% | [2] -6.65% | [3] -1.9% | [4] 9.85% | [5] -19.4% | [6] 15.7%

O=c1cnn2c(n1)OC1C(O)C(CO)OC12 (centres undefined)
inactive: [1] 3.55% | [2] -2.5% | [3] 9.6% | [4] -21.7% | [5] -11.7% | [6] 22%

Cc1cccc(C2=N/C(=C\c3ccc(N(C)C)cc3)C(=O)O2)c1
inactive: [1] 20.2% | [2] 6% | [3] 7.7% | [4] 18.2% | [5] 3.05% | [6] -6.1%

CC1(C)OC(=O)C(=Cc2ccc3c(c2)OCO3)C(=O)O1
inactive: [1] 16.1% | [2] 4.25% | [3] -3.65% | [4] 19% | [5] -8% | [6] 5.1%

CSc1ccc(NC(=O)c2ccc(Cl)cc2)cc1
inactive: [1] -13.7% | [2] -6.05% | [3] -6.45% | [4] -22.7% | [5] 5.25% | [6] -3.35%

COc1ccc(NC(=O)C(C)Oc2ccc(OCC3CCCCC3)cc2)cc1 (centres undefined)
inactive: [1] -22.9% | [2] -40.5% | [3] -42% | [4] -26.1% | [5] -56.9% | [6] -29.6%

NNC(=O)c1nc2ccccc2s1
inactive: [1] 18.1% | [2] 4.75% | [3] -8.3% | [4] 5.95% | [5] 8.95% | [6] 20.6%

CCCCCCCCCCCCCCCCNC(=O)C(=O)/C=C(\O)c1ccc(C)cc1
inactive: [1] 1.15% | [2] -24.4% | [3] 18.8% | [4] -44.5% | [5] 0.6% | [6] 1.4%

CCOC(=O)C(CCc1ccccc1)(NC(C)=O)C(=O)OCC
inactive: [1] 10.4% | [2] -7.8% | [3] 12.3% | [4] -4.65% | [5] 14.3% | [6] -10%

CC(=O)Nc1cc(NC(C)=O)c2ccc(=O)[nH]c2c1O
inactive: [1] -2.9% | [2] -3.6% | [3] -3.55% | [4] -8.25% | [5] 15.3% | [6] 5.3%

Cc1cc(C)c(-c2c(C)cc(C)c(C(=O)c3ccc([N+](=O)[O-])cc3)c2C)c(C)c1C(=O)c1ccc([N+](=O)[O-])cc1
inactive: [1] 25.7% | [2] 2.85% | [3] 11.8% | [4] 9.25% | [5] 3.2% | [6] 8.85%

O=c1[nH]c2cccc([N+](=O)[O-])c2c2ccccc12
inactive: [1] 5.85% | [2] 26.6% | [3] 14.1% | [4] 23% | [5] -6.35% | [6] 11.2%

COc1c2c(cc3c1C(=O)c1c(O)cccc1C3=O)CC(O)CC2 (centres undefined)
inactive: [1] -14.7% | [2] -33.2% | [3] -13.4% | [4] -10.5% | [5] 2.8% | [6] -22.9%

CSc1ncc(C(N)=O)c(N)n1
inactive: [1] -2.05% and 12% | [2] 3.5% and -12.9% | [3] -3.35% and -9.65% | [4] -38% and -12.4% | [5] -6.7% and -12.6% | [6] 2.45% and 13.2%

C[N+](C)(CCCCCCCCCC[N+](C)(C)CC(=O)c1ccccc1)CC(=O)c1ccccc1
inactive: [1] 36.2% | [2] -7.25% | [3] 24.7% | [4] -11.8% | [5] 0.4% | [6] 18.1%

c1ccc2nc3c(cc2c1)NCC3
inactive: [1] -2.3% | [2] 5.15% | [3] -14.4% | [4] -22.6% | [5] -8.25% | [6] -20.9%

CC(=O)OC(OC(C)=O)c1ccccc1
inactive: [1] 24.2% | [2] 12.2% | [3] -3.4% | [4] 16% | [5] 5% | [6] 11.7%

CC1CCCN1CCOC(=O)C(c1ccccc1)C1CCCC1 (centres undefined)
inactive: [1] -4.65% | [2] 35.5% | [3] 32.1% | [4] -4.7% | [5] 3.3% | [6] 11.2%

NN1CCN(CCO)CC1
inactive: [1] -0.1% | [2] -39.6% | [3] -3.3% | [4] 12.2% | [5] -4% | [6] 21.6%

COC(=O)C(=O)C1CCCC(C)(c2ccccc2)C1 (centres undefined)
inactive: [1] -0.1% | [2] 2.05% | [3] -5.05% | [4] 0.2% | [5] 1.7% | [6] -4.7%

CCOC(=O)NC(=O)c1cn(CCSCCOC(=O)NCCCCCCNC(=O)OCCSCCn2cc(C(=O)NC(=O)OCC)c(=O)n(C)c2=O)c(=O)n(C)c1=O
inactive: [1] -26% | [2] -10.6% | [3] -29.7% | [4] 7.9% | [5] -0.35% | [6] -18.4%

C=CC(=O)Nc1ccccc1
inactive: [1] 16.4% | [2] -8.05% | [3] 8.25% | [4] -8.35% | [5] -10% | [6] 5.55%

N#C/C(=C/c1ccccc1)c1ccccc1
inactive: [1] 42.5% | [2] 12.6% | [3] 24.6% | [4] 14.5% | [5] 40.9% | [6] 24.1%
